# Tests used:
# AAK1 = details: concentration: 1 μM, replicates: in singlicate; n = 1
# ABL1-nonphosphorylated = details: concentration: 1 μM, replicates: in singlicate; n = 1
# ABL1-phosphorylated = details: concentration: 1 μM, replicates: in singlicate; n = 1
# ABL2 = details: concentration: 1 μM, replicates: in singlicate; n = 1
# YSK4 = system: T1, YSK4
# T1 construct: gene MAP3K19
# p38-alpha = system: T2, p38-alpha
# T2 construct: gene MAPK14
# YANK2 = system: T3, YANK2
# T3 construct: gene STK32B
# YES = system: T4, YES
# T4 construct: gene YES1
# p38-gamma = system: T5, p38-gamma
# T5 construct: gene MAPK12
# 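Wherever %Inh is given: KINOMEscan kinase panel screen.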
# 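Wherever Kd is given: kd values determined as follow-up on hits from a single-replicate KINOMEscan panel screen.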
structure (smiles),measurement,setting,value
CCC(=O)c1c(-c2ccccc2)c2cc(Cl)ccc2c(=O)n1Cc1cc(S(C)(=O)=O)n(CCC(C)(C)O)n1,%Inh,AAK1,25%
same,%Inh,ABL1-nonphosphorylated,6%
same,%Inh,ABL1-phosphorylated,3%
same,%Inh,ABL2,9%
Cc1nn2c(=O)cc(N3CCOCC3)nc2n1Cc1cccc(Cl)c1Cl [GSK2342769],%Inh,AAK1,14%
same,%Inh,ABL1-nonphosphorylated,0%
same,%Inh,ABL1-phosphorylated,0%
same,%Inh,ABL2,9%
Nc1n[nH]c2ncc(-c3ccccc3)cc12 [SB-517081],%Inh,AAK1,36%
same,%Inh,ABL1-nonphosphorylated,0%
same,%Inh,ABL1-phosphorylated,18%
same,%Inh,ABL2,17%
CN1C(=O)C(Nc2cc(Cl)c(O)c(Cl)c2)=C(c2ccc(Cl)cc2)C1=O [SB-404321],%Inh,AAK1,0%
same,%Inh,ABL1-nonphosphorylated,30%
same,%Inh,ABL1-phosphorylated,0%
same,%Inh,ABL2,0%
COC(=O)c1c(-c2ccccc2)c2cc(C)ccc2c(=O)n1Cc1ccccc1,%Inh,AAK1,1%
same,%Inh,ABL1-nonphosphorylated,53%
same,%Inh,ABL1-phosphorylated,0%
same,%Inh,ABL2,6%
O=C(NCCNc1ccnc(Nc2ccc(F)cc2)n1)Nc1ccc2c(c1)OCO2 [GSK1379882],Kd,ZAK,> 10 µM
same,%Inh,AAK1,20%
same,%Inh,ABL1-nonphosphorylated,0%
same,%Inh,ABL1-phosphorylated,0%
same,%Inh,ABL2,0%
COc1cc2nccc(Nc3ccc(OCc4ccc(NC(C)=O)cc4)cc3)c2cc1OC.Cl [GW440135],%Inh,AAK1,0%
same,%Inh,ABL1-nonphosphorylated,17%
same,%Inh,ABL1-phosphorylated,0%
same,%Inh,ABL2,4%
C[C@@H]1CC[C@H](C(=O)NC2CCCCC2)CN1c1cc(-c2ccc3c(N)n[nH]c3c2)nc(N)n1 [GSK2291363],%Inh,AAK1,55%
same,%Inh,ABL1-nonphosphorylated,5%
same,%Inh,ABL1-phosphorylated,0%
same,%Inh,ABL2,20%
O=C(Nc1n[nH]c2nc(-c3ccccc3)c(Cl)cc12)C1CC1 [SB-734909],Kd,YSK4,7.7 µM
same,%Inh,AAK1,28%
same,%Inh,ABL1-nonphosphorylated,76%
same,%Inh,ABL1-phosphorylated,57%
same,%Inh,ABL2,0%
CN1C(=O)C(Nc2ccccc2)=C(c2ccccc2)C1=O [SB-300079],%Inh,AAK1,0%
same,%Inh,ABL1-nonphosphorylated,0%
same,%Inh,ABL1-phosphorylated,6%
same,%Inh,ABL2,0%
Cc1cccc(-c2cc(-c3c[nH]nc3-c3ccccn3)ccn2)c1 [GW679395],%Inh,AAK1,14%
same,%Inh,ABL1-nonphosphorylated,68%
same,%Inh,ABL1-phosphorylated,29%
same,%Inh,ABL2,48%
Nc1nc(-c2ccccc2F)c(-c2ccnc3ccccc23)s1 [GW560459],Kd,p38-alpha,0.24 µM
same,%Inh,AAK1,12%
same,%Inh,ABL1-nonphosphorylated,0%
same,%Inh,ABL1-phosphorylated,0%
same,%Inh,ABL2,3%
CCC(=O)c1c(-c2ccccc2)c2cc(Cl)ccc2c(=O)n1Cc1ccc(C(=O)O)cc1,%Inh,AAK1,0%
same,%Inh,ABL1-nonphosphorylated,30%
same,%Inh,ABL1-phosphorylated,0%
same,%Inh,ABL2,15%
CCS(=O)c1ccc(-c2coc3ccc(-c4nnc(C)o4)cc23)cc1 (stereo not drawn),%Inh,AAK1,0%
same,%Inh,ABL1-nonphosphorylated,27%
same,%Inh,ABL1-phosphorylated,0%
same,%Inh,ABL2,0%
Nc1ncnc2c1ncn2-c1cccc(F)c1 [SKF-97560],%Inh,AAK1,0%
same,%Inh,ABL1-nonphosphorylated,9%
same,%Inh,ABL1-phosphorylated,14%
same,%Inh,ABL2,8%
O=C(Nc1n[nH]c2nc(-c3ccccc3)c(Br)cc12)C1CC1 [SB-708998],Kd,YSK4,0.64 µM
same,%Inh,AAK1,8%
same,%Inh,ABL1-nonphosphorylated,43%
same,%Inh,ABL1-phosphorylated,11%
same,%Inh,ABL2,2%
Nc1ncnc2c1ncn2-c1cccc2ccccc12 [SKF-97184],Kd,YANK2,> 10 µM
same,%Inh,AAK1,0%
same,%Inh,ABL1-nonphosphorylated,46%
same,%Inh,ABL1-phosphorylated,26%
same,%Inh,ABL2,0%
COc1ccc(Nc2nccc(N3CCC(NS(=O)(=O)c4ccc(NC(C)=O)cc4)C3)n2)cc1 (stereo not drawn) [GSK1379729],Kd,p38-alpha,> 10 µM
same,%Inh,AAK1,0%
same,%Inh,ABL1-nonphosphorylated,0%
same,%Inh,ABL1-phosphorylated,0%
same,%Inh,ABL2,20%
COc1cc2nccc(Nc3cccc(Oc4ccccc4)c3)c2cc1OC.Cl [GW284543],%Inh,AAK1,0%
same,%Inh,ABL1-nonphosphorylated,0%
same,%Inh,ABL1-phosphorylated,0%
same,%Inh,ABL2,15%
COc1cc2ncn(-c3cc(OCCCc4ccccc4)c(C(N)=O)s3)c2cc1OC [GSK205189],%Inh,AAK1,35%
same,%Inh,ABL1-nonphosphorylated,0%
same,%Inh,ABL1-phosphorylated,0%
same,%Inh,ABL2,5%
COC(=O)c1c(-c2ccccc2)c2cc(Br)ccc2c(=O)n1Cc1ccc(NC(=O)CCC(=O)O)cc1,%Inh,AAK1,13%
same,%Inh,ABL1-nonphosphorylated,38%
same,%Inh,ABL1-phosphorylated,0%
same,%Inh,ABL2,18%
OCCCNc1nccc(-c2c(-c3cccc(C(F)(F)F)c3)nn3cc(C(F)(F)F)ccc23)n1 [GW630813],Kd,p38-alpha,1.3 µM
same,%Inh,AAK1,0%
same,%Inh,ABL1-nonphosphorylated,0%
same,%Inh,ABL1-phosphorylated,0%
same,%Inh,ABL2,0%
Cc1ccccc1COc1cc(-n2cnc3cc(Cl)ccc32)sc1C(N)=O [GW813349],%Inh,AAK1,2%
same,%Inh,ABL1-nonphosphorylated,9%
same,%Inh,ABL1-phosphorylated,14%
same,%Inh,ABL2,13%
COc1ccc(-c2cc3c(C)nc(N)nc3n([C@H]3CC[C@H](OCCO)CC3)c2=O)cn1,%Inh,AAK1,0%
same,%Inh,ABL1-nonphosphorylated,0%
same,%Inh,ABL1-phosphorylated,0%
same,%Inh,ABL2,0%
COc1cc(OC)cc(-c2cc3cnc(N)nc3nc2NC(=O)NC(C)(C)C)c1,Kd,YES,> 10 µM
same,%Inh,AAK1,15%
same,%Inh,ABL1-nonphosphorylated,39%
same,%Inh,ABL1-phosphorylated,0%
same,%Inh,ABL2,0%
CCC(=O)c1c(-c2ccccc2)c2cc(Cl)ccc2c(=O)n1Cc1cc(S(C)(=O)=O)n(CC(F)F)n1,%Inh,AAK1,0%
same,%Inh,ABL1-nonphosphorylated,23%
same,%Inh,ABL1-phosphorylated,2%
same,%Inh,ABL2,0%
COc1ccc(-c2cc3c(C)nc(N)nc3n([C@H]3CC[C@H](O)CC3)c2=O)cn1,Kd,p38-gamma,> 10 µM
same,%Inh,AAK1,0%
same,%Inh,ABL1-nonphosphorylated,0%
same,%Inh,ABL1-phosphorylated,0%
same,%Inh,ABL2,0%
